Shown are actives, neighbours in structure and some others; about 19% of the full set was active somewhere.
Giardia killer = Giardia lamblia killing; AID 540267; activity change, % at 7.66 µM, hits read low; 340,000 tested, 0.15% active; Giardia lamblia trophozoite viability; in the data active means activity change below about -80%; inconclusive means between about -30% and that limit;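 further: parasites exposed to compound for two days anaerobically before the ATP read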
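Luminescence from cellular ATP indicates surviving trophozoites (100 cells/well) following 48 hrs anaerobic compound treatment at 37 deg C; signal develops 15-30 min at room temperature.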
ELG1 DNA repair = inhibitors of ELG1-dependent DNA repair in HEK293T cells | HEK293T ELG1-luciferase reporter, luminescence, 16 h; DNA damage induced by 5-fluorouridine | Potency, µM (doses to about 46.1 µM), inactives show at the top dose activity change, negative = inhibition, actives largely listed as inhibitors | 330,000 tested, 2.3% active | AID 504467; further: potency means the concentration at half of the fitted maximal effect; nearly all actives have a fitted effect of over 55% in size
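Quantitative HTS, concentration-response format. 2,000 cells/well co-treated with 5-fluorouridine and compound, 16 hr in 5% CO2 at 37 °C; ONE-Glo luminescence read after 30 min.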
DT40 TDP1 CPT = DT40-hTDP1 cell growth loss with CPT; chicken DT40 Tdp1-/-;hTDP1 cells + 20 nM CPT, ATP luminescence, 48 h; Potency, µM (top dose mostly 46.2 µM), inactives show at the highest dose activity change, negative = growth inhibition, usual class: inhibitors; 420,000 tested, 12% active; AID 686979; further: potency means the concentration at half of the fitted maximal effect; nearly all actives have a fitted effect of over 55% in size
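Chicken DT40 Tdp1-/- cells stably complemented with human TDP1 were seeded at 400 cells/well in medium containing 20 nM camptothecin, exposed to pin-transferred compounds, and grown at 37 °C for at least 48 hr. Viability was read as ATP luminescence.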
TDP1 cell noCPT = qHTS for Inhibitors of human tyrosyl-DNA phosphodiesterase 1 (TDP1): qHTS in cells in absence of CPT | 420,000 tested, 15% active | DT40 Tdp1-/- hTDP1 cells, no CPT, ATP luminescence, 48 h | Potency, µM (doses to about 46.2 µM), inactives show at the top dose activity change, negative = growth inhibition, actives largely listed as inhibitors; further: potency means the concentration at half of the fitted maximal effect; nearly all actives have a fitted effect of over 55% in size
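Seeded 400 DT40-hTDP1 cells/well (vehicle DMSO, no 20 nM CPT); pinned compounds; ≥48 hr at 37 °C; CellTiter-Glo luminescence as viability measure.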
TDP1 inh = TDP1 (human) enzyme inhibition. Q9NUW8. recombinant TDP1, AlphaScreen DNA substrate cleavage. Potency, µM (doses to about 130 µM), for the others: top-dose activity change, negative = inhibition, hits mostly inhibitors. 350,000 tested, 0.28% active. AID 485290; further: potency means the concentration at half of the fitted maximal effect; nearly all actives have a fitted effect of over 40% in size
Target sequence (Q9NUW8 whole entry, looked up): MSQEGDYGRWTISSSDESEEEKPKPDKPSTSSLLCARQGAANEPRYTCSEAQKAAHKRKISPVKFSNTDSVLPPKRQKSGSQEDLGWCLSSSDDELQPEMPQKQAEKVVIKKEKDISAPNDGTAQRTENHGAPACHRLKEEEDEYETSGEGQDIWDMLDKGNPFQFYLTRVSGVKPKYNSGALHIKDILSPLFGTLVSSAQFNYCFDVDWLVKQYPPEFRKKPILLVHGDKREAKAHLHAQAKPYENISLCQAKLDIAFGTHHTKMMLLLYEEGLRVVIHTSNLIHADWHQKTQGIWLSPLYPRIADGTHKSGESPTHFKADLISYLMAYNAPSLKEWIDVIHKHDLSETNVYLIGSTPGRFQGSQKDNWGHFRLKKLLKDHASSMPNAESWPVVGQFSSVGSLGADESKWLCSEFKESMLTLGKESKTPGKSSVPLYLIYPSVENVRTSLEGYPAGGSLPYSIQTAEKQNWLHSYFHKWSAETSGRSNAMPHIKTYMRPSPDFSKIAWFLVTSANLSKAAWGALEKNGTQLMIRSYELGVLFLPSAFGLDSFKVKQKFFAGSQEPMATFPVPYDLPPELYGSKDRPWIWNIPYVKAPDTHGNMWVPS
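Steps: enzyme plus compound, 15 min RT; add biotin/phosphotyrosine-FITC oligonucleotide (15 nM final), react 5 min; add donor/acceptor beads (10 ug/ml final), 10 min; read AlphaScreen. Tdp1 at 1 nM final.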
IL1B secr inh = blocks inflammasome-driven IL-1 beta release. 360,000 tested, 4.7% active. AID 743279. activity change, % at 57.5 µM. THP-1 LPS/ATP IL-1B secretion, AlphaLISA, 16 h; active compounds read low; in the data active means activity change below about -50%; inconclusive means mostly about -30% to -49%
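THP-1 cells pretreated 1 hr with compounds (up to 57.5 uM final), then stimulated with LPS (250 ng/mL final) plus ATP (1.25 mM final); secreted IL-1B measured by AlphaLISA after 16 hr, decreased signal indicating inhibition.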
An asterisk follows results filed as active; ? = inconclusive; nt = no result shown; [ ] = another dose, or the depositor's remark. Unless noted, the call rests on the fitted dose curve; in most records, active means well fitted curve in the direction sought with a large enough effect; inconclusive means small, poorly fitted or top-dose-only effect, or another doubt; inactive means no such curve, though single readings can be large; an effect the other way counts as inactive or inconclusive. On the % scale 0 is the no-effect control and ±100 the full control effect.

SMILES	Giardia killer	ELG1 DNA repair	DT40 TDP1 CPT	TDP1 cell noCPT	TDP1 inh	IL1B secr inh
CCOc1ccc(CNC(=O)Cn2nc(C)c3sc4ccccc4c3c2=O)cc1	nt	nt	1%	0%	6%	nt
COc1cc(CNc2nc(C)c([N+](=O)[O-])c(C)c2C#N)cc(OC)c1OC	16	7.3µM*	21µM*	18µM*	0%	39
O=C(Nc1ccccc1F)c1ccc2c(c1)CCN2S(=O)(=O)c1ccccc1	-5	-28%	?	-28%	1%	-69*
Cc1ccc(S(=O)(=O)NCC2CCC(C(=O)NC3CCCCC3)CC2)cc1 (stereo unspecified)	23	8%	1%	-8%	nt	28
Cc1ccn2c(CN3CCOCC3)c(-c3ccccc3)nc2c1	-20	?	-29%	?	0%	?
CCOC(=O)c1sc2nc(-c3ccco3)c3c(c2c1N)CC(C)(C)OC3	-23	?	21µM*	21µM*	-2%	-53*
Cc1ccc(C(=O)Nc2ccccc2N2CCCCC2)cc1[N+](=O)[O-]	?	?	?	16µM*	3%	79
COc1cccc(-c2cc(C(F)(F)F)n3ncc(C(=O)OC(C)C)c3n2)c1	nt	nt	-16%	-9%	-1%	nt
CC(C)CCN1C(Nc2ccccc2)=NC[C@@H]1CC(C)C	-3	12%	15µM*	?	nt	-7
COc1cccc(Cn2c(=O)c(-c3cccc(C#N)c3)nc3cnc(Nc4ccccc4)nc32)c1	nt	nt	1%	0%	nt	nt
Cc1ccc(CSc2nnc(NC(=O)C3=COCCO3)s2)cc1	-2	?	-21%	-6%	2%	-2
COc1ccc(NC(=O)CSc2nnc3ccc(-c4ccncc4)nn23)cc1	26	8.2µM*	-19%	?	nt	-27
Cc1ccc(C(=O)NCC(c2ccc3c(c2)OCO3)N2CCOCC2)cc1C (stereo unspecified)	nt	nt	21µM*	10µM*	-2%	nt
Nc1nc(CSC(=S)N2CCOCC2)nc(Nc2ccccc2)n1	-15	?	?	?	3%	-25
COC(/C=C/Nc1ccc(OC)cc1)=C(C#N)C#N	-1	?	-7%	1%	4%	-59*
CC[N+](C)(C)c1ccc(/C=C/c2ccc3ccccc3n2)cc1	nt	nt	0.028µM*	?	nt	nt
COc1ccc(OCC(O)CNC(=O)c2sccc2Cl)cc1 (stereo unspecified)	-5	?	2%	0%	0%	-14
O=C(Nc1ccc(N2CCN(C(=O)c3ccccc3)CC2)cc1)c1cccs1	5	?	18µM*	21µM*	10%	-59*
C[C@H](NCc1c[nH]c2ccccc12)c1ccccc1	-1	12%	21µM*	?	nt	0
Cc1cc(C)nc(NC(=NCCc2c[nH]c3ccccc23)NC(=O)Nc2ccc(Cl)cc2)n1	-17	?	23µM*	23µM*	3%	-28
CCn1c(CC(=O)Nc2ccccc2F)nnc1SCC(=O)NC1CCCC1	-25	0%	-14%	-8%	nt	4
CCOc1cc(OCC)cc(C(=O)N2CCC[C@H]2C(=O)N2CCC[C@H]2C(=O)N(C)Cc2ccccc2)c1	nt	nt	6%	0.16µM*	nt	17

Source: PubChem BioAssay
